Experimental data: the supplement of paper PMC8728848
About 410 targets per protein were measured; listed, in parts, are those with the strongest signals and a random draw of the rest.

How the values were obtained:
Test in all cases: glycan array binding signal (z-score within array); higher = stronger binding
Settings in all cases: glycan notation: IUPAC condensed, linker removed
[1] = biological target: Fuc(a1-2)Gal(b1-3)[Fuc(a1-4)]GlcNAc(b1-3)[Fuc(a1-3)[Gal(b1-4)]GlcNAc(b1-6)]Gal(b1-4)Glc
Outline: (§1)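 Glycan array binding is given as a within-array Z-score, which can be read as non-binding when negative. The arrays, 3228 of them, came from the Consortium for Functional Glycomics database and were retained only where the protein sequence was available. Z-scores were averaged across arrays of the same protein sequence at different concentrations or buffers and across linkers.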

[2] = biological target: Fuc(a1-2)Gal(b1-4)GlcNAc(b1-2)[Fuc(a1-2)Gal(b1-4)GlcNAc(b1-4)]Man(a1-3)[Fuc(a1-2)Gal(b1-4)GlcNAc(b1-2)Man(a1-6)]Man(b1-4)GlcNAc(b1-4)GlcNAc
Outline: as §1

[3] = biological target: Fuc(a1-2)Gal(b1-4)GlcNAc(b1-3)GalNAc
Outline: as §1

[4] = biological target: Fuc(a1-2)Gal(b1-4)[Fuc(a1-3)]GlcNAc(b1-3)GalNAc
Outline: as §1

[5] = biological target: Fuc(a1-2)Gal6S(b1-3)GlcNAc
Outline: as §1

[6] = biological target: Fuc(a1-2)[Gal(a1-3)]Gal(b1-3)GlcNAc(b1-6)GalNAc
Outline: as §1

[7] = biological target: Fuc(a1-2)[Gal(a1-3)]Gal(b1-4)GlcNAc(b1-3)GalNAc
Outline: as §1

[8] = biological target: Fuc(a1-2)[GalNAc(a1-3)]Gal(b1-3)GlcNAc(b1-6)GalNAc
Outline: as §1

[9] = biological target: Fuc(a1-2)[GalNAc(a1-3)]Gal(b1-4)[Fuc(a1-3)]GlcNAc(b1-3)GalNAc
Outline: as §1

[10] = biological target: Fuc(a1-3)GlcNAc
Outline: as §1

[11] = biological target: Fuc(a1-3)[Gal(b1-4)]GlcNAc(b1-3)Gal(b1-4)[Fuc(a1-3)]GlcNAc
Outline: as §1

[12] = biological target: Fuc(a1-3)[Gal(b1-4)]GlcNAc(b1-6)GalNAc
Outline: as §1

[13] = biological target: Fuc(a1-3)[Gal(b1-4)]GlcNAc6S
Outline: as §1

[14] = biological target: Gal(a1-3)Gal(b1-3)GlcNAc(b1-2)Man(a1-3)[Gal(a1-3)Gal(b1-3)GlcNAc(b1-2)Man(a1-6)]Man(b1-4)GlcNAc(b1-4)GlcNAc
Outline: as §1

[15] = biological target: Gal(a1-3)Gal(b1-4)GlcNAc(b1-3)GalNAc
Outline: as §1

[16] = biological target: Gal(a1-3)[Gal(a1-4)]Gal(b1-4)GlcNAc
Outline: as §1

[17] = biological target: Gal(b1-2)Gal
Outline: as §1

[18] = biological target: Gal(b1-3)Gal
Outline: as §1

[19] = biological target: Gal(b1-3)Gal(b1-4)GlcNAc
Outline: as §1

[20] = biological target: Gal(b1-3)GalNAc
Outline: as §1

[21] = biological target: Gal(b1-3)GalNAc(b1-3)Gal
Outline: as §1

[22] = biological target: Gal(b1-3)GalNAc(b1-4)Gal(b1-4)Glc
Outline: as §1

[23] = biological target: Gal(b1-3)GalNAc(b1-4)[Neu5Ac(a2-3)]Gal(b1-4)Glc
Outline: as §1

[24] = biological target: Gal(b1-3)[Neu5Ac(a2-6)]GalNAc
Outline: as §1

[25] = biological target: Gal(b1-4)GlcNAc(b1-2)Man(a1-3)[Man(a1-6)]Man(b1-4)GlcNAc(b1-4)GlcNAc
Outline: as §1

[26] = biological target: Gal(b1-4)GlcNAc(b1-2)[Gal(b1-4)GlcNAc(b1-6)]Man(a1-6)[GlcNAc(b1-4)][Gal(b1-4)GlcNAc(b1-2)Man(a1-3)]Man(b1-4)GlcNAc(b1-4)GlcNAc
Outline: as §1

[27] = biological target: Gal(b1-4)GlcNAc(b1-3)Gal(b1-4)GlcNAc(b1-3)Gal(b1-4)GlcNAc(b1-3)Gal(b1-4)GlcNAc(b1-2)Man(a1-3)[Gal(b1-4)GlcNAc(b1-3)Gal(b1-4)GlcNAc(b1-3)Gal(b1-4)GlcNAc(b1-3)Gal(b1-4)GlcNAc(b1-2)Man(a1-6)]Man(b1-4)GlcNAc(b1-4)GlcNAc
Outline: as §1

[28] = biological target: Gal(b1-4)GlcNAc(b1-3)Gal(b1-4)GlcNAc(b1-3)Gal(b1-4)GlcNAc(b1-3)Gal(b1-4)GlcNAc(b1-3)Gal(b1-4)GlcNAc(b1-2)Man(a1-3)[Gal(b1-4)GlcNAc(b1-3)Gal(b1-4)GlcNAc(b1-3)Gal(b1-4)GlcNAc(b1-3)Gal(b1-4)GlcNAc(b1-3)Gal(b1-4)GlcNAc(b1-2)Man(a1-6)]Man(b1-4)GlcNAc(b1-4)[Fuc(a1-6)]GlcNAc
Outline: as §1

[29] = biological target: Gal(b1-4)GlcNAc(b1-3)GalNAc
Outline: as §1

[30] = biological target: Gal3S(b1-4)GlcNAc
Outline: as §1

B1: CFEM-SCL (Saccharomyces cerevisiae), O13547 (protein)
chain: MRATTLLSSVVSLALLSKEVLATPPACLLACVAQVGKSSSTCDSLNQVTCYCEHENSAVKKCLDSICPNNDADAAYSAFKSSCSEQNASLGD
glycan array binding signal (z-score) [1]: -0.173 | glycan array binding signal (z-score) [2]: -0.213 | glycan array binding signal (z-score) [3]: 3.91 | glycan array binding signal (z-score) [4]: 3.09 | glycan array binding signal (z-score) [5]: -0.235 | glycan array binding signal (z-score) [6]: -0.325 | glycan array binding signal (z-score) [7]: -0.207 | glycan array binding signal (z-score) [8]: -0.289 | glycan array binding signal (z-score) [9]: 2.67 | glycan array binding signal (z-score) [10]: -0.151 | glycan array binding signal (z-score) [11]: -0.174 | glycan array binding signal (z-score) [12]: 2.59 | glycan array binding signal (z-score) [13]: -0.014 | glycan array binding signal (z-score) [14]: 0.636 | glycan array binding signal (z-score) [15]: -0.281 | glycan array binding signal (z-score) [16]: -0.238 | glycan array binding signal (z-score) [17]: 0.077 | glycan array binding signal (z-score) [18]: 4.26 | glycan array binding signal (z-score) [19]: 2.99 | glycan array binding signal (z-score) [20]: 3.86 | glycan array binding signal (z-score) [21]: 14.5 | glycan array binding signal (z-score) [22]: 11.1 | glycan array binding signal (z-score) [23]: 2.46 | glycan array binding signal (z-score) [24]: 3.63 | glycan array binding signal (z-score) [25]: -0.238 | glycan array binding signal (z-score) [26]: -0.19 | glycan array binding signal (z-score) [27]: -0.022 | glycan array binding signal (z-score) [28]: -0.165 | glycan array binding signal (z-score) [29]: -0.111 | glycan array binding signal (z-score) [30]: -0.261
